# Measurements: PubChem BioAssay AID1626 (SRMLSC, 2009)
# Screen size: about 220,000 compounds; about 2,000 (0.91%) were called active. Not shown: some 2% with an inconclusive outcome. No stated cut-off is given here; in the data, inconclusive means inhibition above about 80% without an active follow-up result; inactive means below that; test concentration not stated here. Only a sample is shown. Potency and affinity values are given separately.
# Assay: M. tuberculosis H37Rv growth inhibitors, H37Rv strain (AID 1626);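 further: bacteria incubated seven days before Alamar blue readout; 0% = bacteria only wells and 100% = bacteria with antibiotic wells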
# Conditions: active compounds read high, concentration not given here
row,Structure (SMILES),inhibition
1,Cc1ccc(NC(=O)CSC2=NCCN2)cc1,-0.03% (inactive)
2,CCOc1ccc(NC(=O)CSc2nccn2C)cc1,-4.59% (inactive)
3,CCCCOc1ccc(NC(=O)CN2CCN(C(=O)OCC)CC2)cc1,-7.38% (inactive)
4,COc1cc2c(cc1OC)C(c1ccco1)CC(=O)N2 (stereo not drawn),-0.34% (inactive)
5,COc1cc(/C=C/c2ccc3cccc([N+](=O)[O-])c3n2)ccc1OCC(=O)O,6.21% (inactive)
6,CC(=O)Nc1ccc(/C=C/c2ccc3c([N+](=O)[O-])cccc3n2)cc1,-0.6% (inactive)
7,Cc1ccc(C(c2sc3nc(C)nn3c2O)N2CCOCC2)cc1 (stereo not drawn),-3.42% (inactive)
8,CCOC(=O)c1ccc(NC(=O)c2nc[nH]c2C(=O)NC)cc1,-7.95% (inactive)
9,CNC(=O)c1[nH]cnc1C(=O)Nc1ccc(C)cc1,16.9% (inactive)
10,COc1ccc(NC(=O)c2nc[nH]c2C(=O)N[C@@H](C)C(=O)OC(C)(C)C)cc1,5.92% (inactive)
11,CCOC(=O)c1ccc(NC(=O)c2nc[nH]c2C(=O)N[C@@H](CC(C)C)C(=O)OCc2ccccc2)cc1,-7.55% (inactive)
12,Cc1ccc(NC(=O)c2nc[nH]c2C(=O)Nc2ccc(C)cc2)cc1,-0.81% (inactive)
13,CNC(=O)c1[nH]cnc1C(=O)Nc1ccc(OC)cc1,5.16% (inactive)
14,Cc1ccc(CSc2ncnc3ccccc23)cc1,5.46% (inactive)
15,CCCOc1ccc(C(=O)NCC2OCCc3ccccc32)cc1OC (stereo not drawn),-1.65% (inactive)
16,CCOC(=O)C1CCCN(C2CC(=O)N(c3cccc(C)c3)C2=O)C1 (stereo not drawn),-3.61% (inactive)
17,CN(C)c1c(F)cc(C(=O)NCc2ccccc2)cc1F,-11.1% (inactive)
18,CN(CC(=O)Nc1ccc(Cl)cc1)CC(=O)Nc1cc(Cl)ccc1C#N,-1.32% (inactive)
19,ClCc1csc(N/N=C/c2cccs2)n1,-4.27% (inactive)
20,CNc1nc(OC)nc(N2CCOCC2)n1,-9.75% (inactive)
21,CSc1cccc(CN2CCN(Cc3ccccc3)C(CCO)C2)c1 (stereo not drawn),3.04% (inactive)
22,O=C1c2ccccc2S(=O)(=O)c2cc(C(=O)N3CCN(c4ccc(Cl)cn4)CC3)ccc21,5.58% (inactive)
23,CSc1nnc(-c2ccccc2)c(-c2ccccc2)n1,13.9% (inactive)
24,CSc1ncc(-c2ccccc2)cn1,2.05% (inactive)
25,COc1ccccc1-c1ccc(SCc2ccc(F)cc2)nn1,-3.99% (inactive)

row,Structure (SMILES),inhibition
1,O=C(O)/C=C/C(=O)Nc1ccc(C(=O)c2ccccc2)cc1,-9.86% (inactive)
2,CCOc1ccc(-c2cn3ccccc3n2)cc1,1.22% (inactive)
3,CCOC(=O)c1cccc(S(=O)(=O)N(CCO)Cc2cc3cc(OC)ccc3[nH]c2=O)c1,-6.73% (inactive)
4,Cc1ccc(NCc2nc3ccccc3n2CCOc2ccccc2)cc1,4.17% (inactive)
5,COc1ccc(NCc2nc3ccccc3n2CCOc2ccccc2)cc1,77.4% (inactive)
6,CC(OC(=O)C1CC1)C(=O)Nc1cc(C(F)(F)F)ccc1Cl (stereo not drawn),-2.2% (inactive)
7,CC(C)C(OC(=O)c1ccccc1)c1nccc2ccccc12 (stereo not drawn),1.56% (inactive)
8,O=C(OC(c1ccccc1)c1nccc2ccccc12)c1cccc([N+](=O)[O-])c1 (stereo not drawn),2.31% (inactive)
9,O=C(CC1SC(=Nc2ccccc2)N(CCc2c[nH]c3ccccc23)C1=O)Nc1ccccc1F (stereo not drawn),11.6% (inactive)
10,COc1cc(/C=C(\C#N)C(=O)NCC2CCCO2)cc(OC)c1OC (stereo not drawn),2.41% (inactive)
11,CCCCCCN1C=CC=C/C1=C/C=C(C#N)C#N,-1.95% (inactive)
12,CCCCOc1ccc(C(=O)C(CN2CCOCC2)c2ccccc2)cc1 (stereo not drawn),66.5% (inactive)
13,COc1ccc(C(O)C(CN2CCOCC2)c2ccccc2)cc1F (stereo not drawn),-9.62% (inactive)
14,COc1ccc(C(=O)CN2CCOCC2)cc1F,-8.03% (inactive)
15,CCCOc1ccc(C(=O)C(CN2CCOCC2)c2ccccc2)cc1 (stereo not drawn),78.9% (inactive)
16,CC(NC1CCCCC1)C(O)C12CC3CC(CC(C3)C1)C2 (stereo not drawn),-0.62% (inactive)
17,CCn1nc(C(=O)OCC(=O)c2cc(C)n(Cc3cccs3)c2C)c2ccccc2c1=O,-3.97% (inactive)
18,CN1CCN(NC(=O)c2cccc(C(F)(F)F)c2)CC1,-1.25% (inactive)
19,CCNc1nc(NC(C)(C)C)nc(N(C#N)CC)n1,2.33% (inactive)
20,Cc1cccn2c(=O)c(C=Nc3ccccc3)c(NCCO)nc12,2.59% (inactive)
21,COc1ccc(Nc2nc3c(C)cccn3c(=O)c2C=NCc2ccccc2)cc1,10.2% (inactive)
22,COc1cc(C(=O)OCC(=O)NC2CCS(=O)(=O)C2)c([N+](=O)[O-])cc1OC (stereo not drawn),-0.03% (inactive)
23,COC(CC(=O)NNC(=S)Nc1ccc(Cl)cc1)OC,4.27% (inactive)
24,CCOC(=O)C1=C(N)N(c2ccc(N3CCCCC3)cc2)C(=O)C1,-16.5% (inactive)
25,O=C(CN(C(=O)c1ccccc1Cl)C1CCCCC1)Nc1ccc(Cl)c([N+](=O)[O-])c1,-3.85% (inactive)

row,Structure (SMILES),inhibition
1,Cc1ccc([N+](=O)[O-])cc1NC(=O)CN(C(=O)c1ccc(Cl)cc1)C1CCCCC1,3.68% (inactive)
2,Cc1ccccc1NC(=O)C(=O)NCCCN1CCOCC1,-3.37% (inactive)
3,COc1cc(/C=C/C(=O)c2ccc(C)cc2)ccc1OCC#N,8.8% (inactive)
4,O=C(NCCOc1ccccc1)c1cc(C(=O)NCCOc2ccccc2)cc([N+](=O)[O-])c1,15.8% (inactive)
5,COc1cc(/C=C/C(=O)c2ccc(C)c([N+](=O)[O-])c2)cc(OC)c1O,9.83% (inactive)
6,COc1cc(/C=C/C(=O)c2ccc(O)cc2)ccc1OCC#N,17.5% (inactive)
7,COc1cccc(C(=O)/C=C/c2ccc(SC)cc2)c1,5.8% (inactive)
8,COc1cc(C(=O)O/N=C(\N)c2cccc([N+](=O)[O-])c2)cc(OC)c1OC,-4% (inactive)
9,COc1cccc(OCCNC(=O)c2cccc(OC)c2)c1,4.61% (inactive)
10,COc1cccc(/C=C/C(=O)c2ccc(C)c([N+](=O)[O-])c2)c1,17.5% (inactive)
11,CC(=O)c1c(C)[nH]c(C(=O)CSc2nnc(CN3CCCCCC3=O)n2-c2ccccn2)c1C,-2.46% (inactive)
12,Cc1ccc(C(=O)N(c2ccccc2)C2CC(C)N(C(=O)c3ccco3)c3ccccc32)cc1 (stereo not drawn),0.9% (inactive)
13,CCn1c(SCC(=O)Nc2nccs2)nnc1-c1ccccc1,-4.51% (inactive)
14,Clc1cc2nc[nH]c2cc1Cl,-8.63% (inactive)
15,CCCc1cc(=O)[nH]c(SCc2csc(-c3ccccc3)n2)n1,-1.65% (inactive)
16,Nc1nnc(-c2cccc(F)c2)s1,1% (inactive)
17,CC1CN(c2ccc(S(=O)(=O)N3CCOCC3)cn2)CC(C)O1 (stereo not drawn),-1.99% (inactive)
18,CC(=O)c1cc(C#N)c(SCc2ccc(F)cc2)nc1C,-3.8% (inactive)
19,Cc1ccc(S(=O)(=O)CCN2CCC(n3cccc3)CC2)cc1,-2.9% (inactive)
20,O=C(/C=C/c1ccc(N2CCCCC2)c([N+](=O)[O-])c1)c1ccc(O)cc1,52.4% (inactive)
21,COc1cc(/C=C/C(=O)OCC(=O)NC(=O)NC(C)(C)C)ccc1OCC#N,53.3% (inactive)
22,COc1cc(/C=C/C(=O)c2ccccc2O)cc(OC)c1OC,-1.73% (inactive)
23,O=C(/C=C/c1cccc([N+](=O)[O-])c1)Nc1cccc(NC(=O)c2cccs2)c1,13.1% (inactive)
24,COc1ccc(Oc2ccc(/C=C/C(=O)c3cccc(OC)c3)cc2[N+](=O)[O-])cc1,4.34% (inactive)
25,O=C(/C=C/c1cccc([N+](=O)[O-])c1)Nc1ccc(NC(=O)c2cccs2)cc1,3.17% (inactive)

row,Structure (SMILES),inhibition
1,COc1cc(/C=C/C(=O)OCC(=O)NC(=O)NC(C)C)ccc1OCC#N,11.7% (inactive)
2,COc1cc(/C=C/C(=O)O)cc(OC)c1OC,-1.87% (inactive)
3,CCN(C(=O)CSc1nnc(-c2ccc(Cl)cc2)n1C)C1CCS(=O)(=O)C1 (stereo not drawn),1.77% (inactive)
4,O=C(NCc1nnc(SCC(=O)N2CCOCC2)o1)c1cccs1,3.48% (inactive)
5,COc1ccc(-n2cc(CNCCN3CCOC3=O)c(-c3ccccc3Cl)n2)cc1,2.78% (inactive)
6,COC(=O)NC(NC(=S)Nc1cccc(C)c1)C(Cl)(Cl)Cl (stereo not drawn),-2.36% (inactive)
7,O=C(/C=C/c1ccccc1F)c1ccoc1,2.06% (inactive)
8,O=C(/C=C/c1ccccc1)NC1CC2CCC1C2 (stereo not drawn),0.01% (inactive)
9,O=C(/C=C/c1ccc([N+](=O)[O-])cc1)NC1CC2CCC1C2 (stereo not drawn),73.7% (inactive)
10,CN(C)/C=C/C(=O)c1cccc([N+](=O)[O-])c1,6.88% (inactive)
11,O=c1c2ccccc2ncn1CCOCCOc1cccc(Br)c1,-2.48% (inactive)
12,CC(C)(C)c1ccc(OCCOc2ccc(C(C)(C)C)cc2NC=O)c(NC=O)c1,7.57% (inactive)
13,Cc1cc(NC(=O)CSc2ccc(-c3cccc([N+](=O)[O-])c3)nn2)no1,13.3% (inactive)
14,Cn1c(O)c(N=NC(=O)C2COc3ccccc3O2)c2ccccc21 (stereo not drawn),2.52% (inactive)
15,COc1ccc(Br)cc1CN(C)C(C)C(=O)Nc1cc([N+](=O)[O-])ccc1OC (stereo not drawn),6.06% (inactive)
16,O=Nc1c(O)n(Cc2cccc(Cl)c2)c2ccccc12,-7.32% (inactive)
17,c1ccc(Cc2nn3c(COc4ccccc4)nnc3s2)cc1,8.35% (inactive)
18,CSc1nc(C)c(Cc2c(F)cccc2Cl)c(=O)[nH]1,-5.44% (inactive)
19,C=C(C)C1CC=C(CN2CC(C)OC(C)C2)CC1 (stereo not drawn),-0.53% (inactive)
20,Cc1ccc2c(Cl)cc(Cl)c(OCC(=O)O)c2n1,-9.9% (inactive)
21,Cc1ccc(NC(=O)CN(C)C(=O)COc2c(Cl)cc(Cl)c3ccc(C)nc23)cc1,5.82% (inactive)
22,COC(=O)COc1c(Cl)cc(Cl)c2ccc(C)nc12,70.4% (inactive)
23,Cc1ccc2c(Cl)cc(Cl)c(OCC(=O)N(C(C)C)C(C)C)c2n1,7.37% (inactive)
